Among the data in PubChem BioAssay (NCI) are growth values, retold here.

This is part of a sample that, as a whole, favours compounds with a hit. Of some 83,000 tested, about 20% had one in any assay.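 Interpretation: 100, growth as untreated; towards 0, rising growth inhibition; 0, no net growth; 0 to -100, cell death. Compounds scoring below 10 were considered active.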 Active and inactive are the calls of the source.

One assay relates to HT29 colon. Kind of assay: NCI-60 one-dose screen, 48 h (100 = growth as untreated, 0 = no growth, -100 = all killed). The settings on record: 10 µM unless noted.
For `COc1cc(F)c(F)c(Nc2ccc(I)cc2F)c1NS(=O)(=O)C1(C[C@H](O)CO)CC1`, the growth was 5.42% (active). For the molecule `Nc1ccc(S(=O)(=O)O)c2cc(S(=O)(=O)O)cc(O)c12`, the growth was 108% (inactive). In the case of `COc1cc2ncnc(Nc3ccc(F)c(Cl)c3)c2cc1NC(=O)/C=C/CN1CCCCC1`, the growth is -63.4% (active). Take `COc1ccc(C(=O)N2c3ccccc3Sc3ccccc32)c(F)c1`: the growth was 5.07% (active). Same read-out and setting: then `O=S1(=O)OC(c2ccc(O)c(Cl)c2)(c2ccc(O)c(Cl)c2)c2ccccc21`, with 123% (inactive); and `C[C@H](NC(=O)c1c(N)nn2cccnc12)c1cc2cccc(C#Cc3cnn(C)c3)c2c(=O)n1-c1ccccc1`, with 2.38% (active); and `Cc1cc(O)cc(-c2c(-c3ccnc(-c4cccnc4)c3)cnn2C)c1`, with 60.7% (inactive). Consider `CN1CCN(CCOc2cc(OC3CCOCC3)c3c(Nc4c(Cl)ccc5c4OCO5)ncnc3c2)CC1`, for which the growth was 7.45% (active).

For another assay, the system named is SNB-75 CNS. The assay is described as above. The settings on record: 10 µM unless noted.
As for `CC(C)(C)c1ccc(Cn2cc(CSc3nc4ccccc4s3)nn2)cc1`, the growth is 94% (inactive). With `CCN1CCN(Cc2ccc(Cc3ncc(F)c(-c4cc(F)c5nc(C)n(C(C)C)c5c4)n3)nc2)CC1`, the growth was 21.2% (inactive). For `CC(=O)NCC(=O)N1[C@@H]2CC[C@H]1c1ccc(Nc3ncc(C(F)(F)F)c(NC4CCC4)n3)cc12`, the growth is 19.7% [2.5 µM] (inactive). Regarding `O=C(NOCCO)c1cc(CN2OCCCC2=O)c(F)c(F)c1Nc1ccc(I)cc1F`, the growth is 71.5% (inactive). With `CC(C)CC(=O)Nc1n[nH]c2c1CN(C(=O)C1CCN(C)CC1)C2(C)C`, the growth was -19.8% (active). With `Cc1ccc(N)cc1CN1C(=O)c2ccccc2C1=O`, the growth is 87% (inactive).

In the case of `COCc1c(-c2ccc(NC(=O)Nc3cc(C(F)(F)F)ccc3F)c(F)c2)c2c(N)ncnn2c1CN1CCOCC1`, the growth is -95.8% (active). On to `O=C(CNc1nc2ccccc2s1)Nc1ccc(-c2nc3ccccc3s2)cc1`, for which the growth was 99% (inactive).

`N#CC[C@H](C1CCCC1)n1cc(-c2ncnc3[nH]ccc23)cn1`: the growth is 33.8% (inactive). In the case of `C=CC(=O)Nc1cc2c(Nc3ccc(F)c(Cl)c3)ncnc2cc1C#CC(C)(C)N1CCN(C)CC1`, the growth was -99.8% (active). Consider `CC(=O)C1=C(C)NC(SCc2nnc(-c3ccc(C)cc3)o2)=NC1c1ccc(F)cc1` (configuration not stated), for which the growth was 98.5% (inactive). For the molecule `CNC(=O)c1ccc(Nc2ncc(C(F)(F)F)c(NCc3nccnc3N(C)S(C)(=O)=O)n2)cc1`, the growth is -44.7% (active). For the molecule `C/C=C/C=N/NC(=S)Nc1ccccc1`, the growth is 80.8% (inactive). On to `COc1cc(N2CCC(N(C)C)CC2)ccc1Nc1ncc(Cl)c(Nc2ccccc2P(C)(C)=O)n1`, for which the growth is -82.5% (active). Turning to `CN1CCN(CCCOc2cccc3nc(Nc4ccc(Cl)c(C(F)(F)F)c4)ccc23)CC1`, the growth was -3.73% (active). For `C#Cc1cccc(Nc2ncnc3cc(OC)c(OCCCCCCC(=O)NO)cc23)c1`, the growth was 2.04% (active). With `Cc1ccc(-n2nc(C(C)(C)C)cc2NC(=O)NCc2cc(F)ccc2Oc2ccc3c(cnn3CCO)c2)cc1`, the growth is 32.7% (inactive). Turning to `Cn1ccnc1C(=O)/C=C/c1ccc(CC(=O)Nc2ccc(Br)cc2)cc1`, the growth was 8.2% (active).

In the case of `Cc1[nH]n(C(N)=S)c(=O)c1N=Nc1ccc(S(=O)(=O)Nc2ccncn2)cc1`, the growth is 73.7% (inactive). On to `Cc1[nH]c(/C=C2\C(=O)Nc3ccc(F)cc32)c(C)c1C(=O)NC[C@H](O)CN1CCOCC1`, for which the growth is 35.2% (inactive).

As to `Cn1ncc(Cl)c1-c1cc(C(=O)N[C@H](CN)Cc2cccc(F)c2)sc1Cl`, the growth was -46.2% (active).

For `Cn1cc(-c2ncnc3ccc(-c4cnc(Cl)c(NS(C)(=O)=O)c4)cc23)c2ccccc21`, the growth is -14.9% (active). For the molecule `O=[N+]([O-])c1cc(Br)cc2c1[nH]c1ccc(Br)cc12`, the growth was 19.9% (inactive). Turning to `COc1ccc2c(OCc3nnc4ccc(-c5ccccc5)nn34)ccnc2c1`, the growth is 93.5% [2.5 µM] (inactive). Regarding `CC(=O)O[C@]1(C)C[C@H](O)[C@]2(O)C=CO[C@H](O[C@@H]3O[C@H](CO)[C@@H](O)[C@H](O)[C@H]3O)[C@@H]21`, the growth was 83.3% (inactive). For `COc1cc2cc(NCc3ccc(F)cc3)nc(C)c2cc1OC`, the growth was 101% (inactive).

Take `O=C(Nc1nc2cccc(-c3ccc(CN4CCS(=O)(=O)CC4)cc3)n2n1)C1CC1`: the growth was 90.3% (inactive). On the same count and under the same terms, then `N#Cc1c(-c2ccc(Cl)cc2)csc1NC(=O)Nc1cccc(C(F)(F)F)c1`, with 29.3% (inactive). Consider `O=C(c1ccc(/C=C/c2n[nH]c3ccccc23)cc1)N1CCNCC1`, for which the growth is 0.841% (active). For `Cc1cnc(Nc2ccc(OCCN3CCCC3)cc2)nc1Nc1cccc(S(=O)(=O)NC(C)(C)C)c1`, the growth is -97.9% (active).

Regarding `CO[C@H]1C[C@@H]2CC[C@@H](C)[C@@](O)(O2)C(=O)C(=O)N2CCCC[C@H]2C(=O)O[C@H]([C@H](C)C[C@@H]2CC[C@@H](OCCO)[C@H](OC)C2)CC(=O)[C@H](C)/C=C(\C)[C@@H](O)[C@H](OC)C(=O)[C@H](C)C[C@H](C)\C=C/C=C/C=C/1C`, the growth is 20.8% (inactive). `COc1cc(F)c(F)c(Nc2ccc(I)cc2F)c1NS(=O)(=O)C1(C[C@H](O)CO)CC1`: the growth is 41% (inactive).

Regarding `Nc1ccc(S(=O)(=O)O)c2cc(S(=O)(=O)O)cc(O)c12`, the growth is 113% (inactive). Same read-out and setting: as for `COc1cc2ncnc(Nc3ccc(F)c(Cl)c3)c2cc1NC(=O)/C=C/CN1CCCCC1`, the figure is -97.8% (active). For `COc1ccc(C(=O)N2c3ccccc3Sc3ccccc32)c(F)c1`, the growth was -11.3% (active).

With `O=S1(=O)OC(c2ccc(O)c(Cl)c2)(c2ccc(O)c(Cl)c2)c2ccccc21`, the growth is 78.4% (inactive). As to `C[C@H](NC(=O)c1c(N)nn2cccnc12)c1cc2cccc(C#Cc3cnn(C)c3)c2c(=O)n1-c1ccccc1`, the growth is -6.15% (active).

Take `Cc1cc(O)cc(-c2c(-c3ccnc(-c4cccnc4)c3)cnn2C)c1`: the growth was 16.4% (inactive).

As to `CN1CCN(CCOc2cc(OC3CCOCC3)c3c(Nc4c(Cl)ccc5c4OCO5)ncnc3c2)CC1`, the growth is -17.7% (active).
